Rows were chosen to be rich in hits. Some 19% of all compounds tested hit in one or more screens of this group.
SW480 rereplic: inducers of DNA re-replication in SW480 colon cancer cells; SW480 DNA re-replication, Hoechst DNA content imaging, 48 h; hit rate 1.8% among 340,000; Potency, µM (top dose mostly 46.1 µM), inactives show top-dose re-replication activation, actives largely listed as activators; further: potency means the concentration at half of the fitted maximal effect; % of control where 0% means no effect; nearly all actives have a fitted effect of over 55% in size
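Hoechst fluorescence of nuclei (405 nm excitation, 500-530 nm emission) measured by plate-scanning imager after 48 hr compound exposure at 37 C; re-replication scored as increased number of nuclei with elevated intensity.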
DT40 TDP1 CPT: growth inhibition of DT40 Tdp1-/-;hTDP1 cells with camptothecin (screen for TDP1 inhibitors). chicken DT40 Tdp1-/-;hTDP1 cells + 20 nM CPT, ATP luminescence, 48 h. Potency, µM (highest dose often 46.2 µM), inactives show top-dose activity change, negative = growth inhibition, hits mostly inhibitors. hit rate 12% among 420,000. AID 686979; further: potency means the concentration at half of the fitted maximal effect; on the % scale 0 is the no-effect control and ±100 the full control effect; nearly all actives have a fitted effect of over 55% in size
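Chicken DT40 Tdp1-/- cells stably complemented with human TDP1 were seeded at 400 cells/well in medium containing 20 nM camptothecin, exposed to pin-transferred compounds, and grown at 37 °C for at least 48 hr. Viability was read as ATP luminescence.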
IL1B secr inh: blocks inflammasome-driven IL-1 beta release. THP-1 LPS/ATP IL-1B secretion, AlphaLISA, 16 h; stronger effect = lower value. activity change, % at 57.5 µM. hit rate 4.7% among 360,000. AID 743279; in the data active means activity change below about -50%; inconclusive means mostly about -30% to -49%; further: on the % scale 0 is the no-effect control and ±100 the full control effect
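THP-1 cells pretreated 1 hr with compounds (up to 57.5 uM final), then stimulated with LPS (250 ng/mL final) plus ATP (1.25 mM final); secreted IL-1B measured by AlphaLISA after 16 hr, decreased signal indicating inhibition.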
Chronic BCR inh: blocks chronic active B-cell receptor signaling. ABC-DLBCL IkBa-CBG/CBR reporter, luminescence ratio, 4 h. Potency, µM (doses to about 46.1 µM), without a hit: at the top dose activity change, negative = inhibition, hits mostly inhibitors. hit rate 0.05% among 340,000. AID 493014; active means well fitted inhibition curve with a large enough effect in the signal ratio, with a control signal flat, not every such curve was filed as active; inconclusive means small, poorly fitted or top-dose-only effect, or effect the other way, or a change in a side signal; the % refers to the signal ratio;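 further: potency means the concentration at half of the fitted maximal effect; plate controls were basal doxycycline-induced cells for no effect and cells given 10 µM MG132 for full effect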
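TMD8 human ABC-DLBCL cells with doxycycline-inducible IκBα–green luciferase fusion and unfused red luciferase, in 0.5% FBS medium; compounds up to 46 uM, 4 h at 37C. Green/red luminescence ratio, filter-overlap corrected, fitted to concentration-response curves.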
TDP1 cell noCPT: qHTS for Inhibitors of human tyrosyl-DNA phosphodiesterase 1 (TDP1): qHTS in cells in absence of CPT. DT40 Tdp1-/- hTDP1 cells, no CPT, ATP luminescence, 48 h. Potency, µM (highest dose often 46.2 µM), inactives show at the top dose activity change, negative = growth inhibition, most hits filed as inhibitors. hit rate 15% among 420,000; further: potency means the concentration at half of the fitted maximal effect; on the % scale 0 is the no-effect control and ±100 the full control effect; nearly all actives have a fitted effect of over 55% in size
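A cellular qHTS used chicken DT40 cells lacking endogenous Tdp1 but carrying stably transfected human TDP1. Compounds were applied without camptothecin, and cell growth kinetics were judged by ATP-dependent luminescence after ≥48 hr.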
MCF10A rerep: inducers of DNA re-replication in MCF 10A breast cells; Potency, µM (top dose mostly 46.1 µM), inactives show top-dose activity, positive = re-replication, hits mostly activators; hit rate 2.9% among 350,000; MCF 10A DNA re-replication, Hoechst nuclear intensity, 48 h; further: potency means the concentration at half of the fitted maximal effect; % of control where 0% means no effect; nearly all actives have a fitted effect of over 50% in size
Numbers without * were called inactive; [ ] = dose if it differs, or a comment. Unless noted, the call rests on the fitted dose curve; in most records, active means well fitted curve in the direction sought with a large enough effect; inconclusive means small, poorly fitted or top-dose-only effect, or another doubt; inactive means no such curve, though single readings can be large; an effect the other way counts as inactive or inconclusive.

For CCC1COCCS(=O)(=O)N1Cc1cccc(Cl)c1 (configuration not stated) the results were SW480 rereplic -7.1%, DT40 TDP1 CPT inconclusive, IL1B secr inh 0.7, Chronic BCR inh 1.1%, TDP1 cell noCPT inconclusive and MCF10A rerep -0.6%.
For COc1cccc(CN(Cc2ccco2)S(=O)(=O)c2ccc(S(=O)(=O)NCc3ccccc3)cc2)c1OC the results were SW480 rereplic -1.0%, DT40 TDP1 CPT 29.1µM*, IL1B secr inh -15.9, Chronic BCR inh inconclusive, TDP1 cell noCPT inconclusive and MCF10A rerep 4.0%.
Screening COc1ccc(CNC(=O)c2cnn3c(C)c(Cc4c(F)cccc4Cl)c(C)nc23)cc1 returned DT40 TDP1 CPT 11.6µM*, Chronic BCR inh -11.6% and TDP1 cell noCPT 20.6µM*.
O=C(Nc1ccc(N2CCN(C(=O)c3ccco3)CC2)cc1)c1ccc(F)cc1 was read as SW480 rereplic 1.6%, DT40 TDP1 CPT inconclusive, IL1B secr inh -19.9, Chronic BCR inh 0.9%, TDP1 cell noCPT 20.6µM* and MCF10A rerep 17.4%.
Screening COc1ccc(S(=O)(=O)N2CCN(CC(=O)NC(C)c3cccs3)CC2)cc1 (configuration not stated) returned DT40 TDP1 CPT 4.3%, IL1B secr inh -19.3 and TDP1 cell noCPT inconclusive.
`CC(=O)Nc1ccc(NC(=O)CCSCCc2ccccn2)cc1` gave SW480 rereplic -11.4%, DT40 TDP1 CPT -2.4%, IL1B secr inh 11.7, Chronic BCR inh inconclusive, TDP1 cell noCPT -4.1% and MCF10A rerep 5.4%.
`Cc1ccc(S(=O)(=O)N2CCOCC2)cc1NC(=O)COC(=O)c1cnc(Cl)c(Cl)c1` gave SW480 rereplic -0.3%, DT40 TDP1 CPT -8.4%, IL1B secr inh -87.2*, Chronic BCR inh 6.3%, TDP1 cell noCPT -11.7% and MCF10A rerep -1.8%.
`O=C(Cc1csc2ccccc12)NCc1cccc(Br)c1` gave DT40 TDP1 CPT 16.4µM* and TDP1 cell noCPT 20.6µM*.
For CC(C)c1ccc(C(C(C(=O)c2ccccc2)N2CCOCC2)N2CCOCC2)cc1 (configuration not stated) the results were SW480 rereplic 2.1%, DT40 TDP1 CPT 5.3%, IL1B secr inh -7.6, TDP1 cell noCPT -0.9% and MCF10A rerep 0.3%.
Screening CCOc1ncccc1C(=O)OCC(=O)Nc1ccc2c(c1)OCO2 returned SW480 rereplic -11.7%, DT40 TDP1 CPT -2.3%, IL1B secr inh -7.0, Chronic BCR inh -0.2%, TDP1 cell noCPT 10.5% and MCF10A rerep -3.3%.
For CC1=NOC(=O)/C1=C\c1ccc(-c2cccc(Cl)c2)o1 the results were SW480 rereplic inconclusive, DT40 TDP1 CPT 5.8µM*, IL1B secr inh -100.1*, Chronic BCR inh 9.6%, TDP1 cell noCPT 5.17µM* and MCF10A rerep 16.4µM*.
Screening CCc1ccccc1NC(=O)Cn1ccn(-c2cc(C)cc(C)c2)c(=O)c1=O returned DT40 TDP1 CPT -21.3% and TDP1 cell noCPT -14.9%.
For COc1ccc(NC(=S)N2CCC(NC(=O)C3CCCCC3)CC2)cc1 the results were SW480 rereplic -1.8%, DT40 TDP1 CPT -13.9%, IL1B secr inh -0.8, Chronic BCR inh inconclusive, TDP1 cell noCPT inconclusive and MCF10A rerep 4.7%.
Screening CC(C)(C)NC(=O)C[C@H]1C[C@H](C(=O)N2CCCCC2)[C@@]2(C)c3[nH]c4cc(-c5ccco5)ccc4c3CCN2C1=O returned SW480 rereplic -2.5%, DT40 TDP1 CPT inconclusive, IL1B secr inh 0.8, Chronic BCR inh -2.7%, TDP1 cell noCPT 25.9µM* and MCF10A rerep inconclusive.
Screening O=C(Nc1ccc(F)cc1)c1ccc2snnc2c1 returned SW480 rereplic -5.6%, DT40 TDP1 CPT -29.7%, IL1B secr inh 0.7, Chronic BCR inh inconclusive, TDP1 cell noCPT -16.9% and MCF10A rerep -2.5%.
`Cc1nnsc1NC(=O)OCc1ccc(C(C)(C)C)cc1` gave SW480 rereplic -3.2%[9.22 µM], DT40 TDP1 CPT 14.6µM*, IL1B secr inh -4.0, Chronic BCR inh -1.8%, TDP1 cell noCPT 8.2µM* and MCF10A rerep 2.9%.
For O=C(Nc1ccc(C(=O)N2CCOCC2)cc1)c1cnn2c(C(F)F)cc(-c3ccccc3)nc12 the results were SW480 rereplic -0.8%, DT40 TDP1 CPT inconclusive, IL1B secr inh -17.4, Chronic BCR inh 8.7%, TDP1 cell noCPT 5.8µM* and MCF10A rerep -13.8%.
For CCNC(=O)/C(C#N)=C/c1c(N2CCCCCC2)nc2c(C)cccn2c1=O the results were SW480 rereplic -1.0%, DT40 TDP1 CPT inconclusive, IL1B secr inh inconclusive, Chronic BCR inh inconclusive, TDP1 cell noCPT 23.1µM* and MCF10A rerep 1.2%.
O=C(NCc1nc2ccccc2[nH]1)c1ccco1 was read as SW480 rereplic -0.2%, DT40 TDP1 CPT 1.7%, IL1B secr inh -2.6, Chronic BCR inh 4.3%, TDP1 cell noCPT 8.8% and MCF10A rerep -5.5%.
For O=C(Nc1ccc2c(c1)OCO2)c1cccc(F)c1 the results were SW480 rereplic 3.7%[9.22 µM], DT40 TDP1 CPT -8.9%, IL1B secr inh -23.2, TDP1 cell noCPT -14.5% and MCF10A rerep 4.4%.
Screening CC(=O)N1CCN(C(=O)CC2OC(=O)c3ccccc32)CC1 (configuration not stated) returned SW480 rereplic inconclusive, DT40 TDP1 CPT 8.2µM*, IL1B secr inh 20.9, Chronic BCR inh -13.7%, TDP1 cell noCPT 11.6µM* and MCF10A rerep inconclusive.
For O=C(Cn1c(NCCCO)nc2ccccc21)c1ccc(F)cc1 the results were SW480 rereplic 4.0%, DT40 TDP1 CPT -23.7%, IL1B secr inh -12.8, Chronic BCR inh 2.0%, TDP1 cell noCPT -26.4% and MCF10A rerep 7.0%.
Cc1cc2occ(CC(=O)N(C)CC(=O)Nc3ccc(F)cc3)c2cc1C was read as SW480 rereplic inconclusive, DT40 TDP1 CPT 11.6µM*, IL1B secr inh inconclusive, Chronic BCR inh -12.1%, TDP1 cell noCPT inconclusive and MCF10A rerep -6.0%.
COc1ccc2[nH]c3nc(SCC(=O)Nc4cccc(NC(C)=O)c4)nnc3c2c1 was read as SW480 rereplic -35.2%, DT40 TDP1 CPT -0.6%, IL1B secr inh -51.6*, Chronic BCR inh -3.5%, TDP1 cell noCPT 3.2% and MCF10A rerep 20.6µM*.
Screening COc1ccccc1NC(=S)NCc1ccc(F)cc1 returned SW480 rereplic -1.5%, DT40 TDP1 CPT -1.9%, IL1B secr inh -13.6, Chronic BCR inh 6.1%, TDP1 cell noCPT -21.5% and MCF10A rerep inconclusive.
Screening CCC(=O)Nc1ccc2c(c1)OC[C@@H](C)N(Cc1ccccc1F)C[C@@H](C)[C@@H](OC)CN(C)C2=O returned DT40 TDP1 CPT -29.4%, IL1B secr inh 1.4 and TDP1 cell noCPT -15.1%.
Cc1ncc(C[n+]2csc(CCOC(=O)C34CC5CC(CC(C5)C3)C4)c2C)c(N)n1 was read as SW480 rereplic 0.8%, DT40 TDP1 CPT inconclusive, IL1B secr inh -1.4, Chronic BCR inh 8.5%, TDP1 cell noCPT inconclusive and MCF10A rerep inconclusive.
`CN1/C(=C\C(=O)COC(=O)C2COc3ccccc3O2)C(C)(C)c2ccccc21` (configuration not stated) gave SW480 rereplic 2.1%, DT40 TDP1 CPT 11.6µM*, IL1B secr inh -1.5, Chronic BCR inh inconclusive, TDP1 cell noCPT inconclusive and MCF10A rerep 5.3%.

Screening results as filed in PubChem.
